# “And” between values parts separate entries of the source, which are not always exact repeats. Equal values may be shown once. Compounds without any hit were thinned out: in the full panel of roughly 83,000, 20% have a hit.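 Percent growth is the endpoint: 0 to 100 indicates growth inhibition (40 means 60% inhibition), 0 means no net growth, and negative values indicate cell death.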 A number with no mark means an inactive call. The source made the active and inactive calls. How the source made its calls: active means growth percent below 10; inactive means the rest.
# What was measured:
# Experiment in all cases: NCI-60 one-dose screen, 48 h (100 = growth as untreated, 0 = no growth, -100 = all killed)
# Conditions in all cases: 10 µM unless noted
# NCI-H23 lung = system: NCI-H23 lung
# NCI-H226 lung = system: NCI-H226 lung
# NCI-H322M lung = system: NCI-H322M lung
# HOP-62 NSCLC = system: HOP-62 NSCLC
# NCI-H460 lung = system: NCI-H460 lung
# HOP-92 NSCLC = system: HOP-92 NSCLC
# NCI-H522 lung = system: NCI-H522 lung
# A549/ATCC NSCLC = system: A549/ATCC NSCLC
# 786-0 renal = system: 786-0 renal
# COLO 205 colon = system: COLO 205 colon
# DU-145 prostate = system: DU-145 prostate
# K-562 leukemia = system: K-562 leukemia
# MALME-3M melanoma = system: MALME-3M melanoma
# MDA-MB-231 breast = system: MDA-MB-231 breast
# RXF 393 renal = system: RXF 393 renal
# SF-268 CNS = system: SF-268 CNS
# SF-295 CNS = system: SF-295 CNS
# SF-539 CNS = system: SF-539 CNS
# UACC-257 melanoma = system: UACC-257 melanoma
# M14 melanoma = system: M14 melanoma
Structure (SMILES),growth (NCI-H23 lung),growth (NCI-H226 lung),growth (NCI-H322M lung),growth (HOP-62 NSCLC),growth (NCI-H460 lung),growth (HOP-92 NSCLC),growth (NCI-H522 lung),growth (A549/ATCC NSCLC),growth (786-0 renal),growth (COLO 205 colon),growth (DU-145 prostate),growth (K-562 leukemia),growth (MALME-3M melanoma),growth (MDA-MB-231 breast),growth (RXF 393 renal),growth (SF-268 CNS),growth (SF-295 CNS),growth (SF-539 CNS),growth (UACC-257 melanoma),growth (M14 melanoma)
c1n[nH]cc1-c1nc2ccc3cn[nH]c3c2c2c1CCCC2,90.2%,46.4%,86.8%,79.9%,101%,85.2%,70.7%,95.1%,110%,102%,93%,101%,72.9%,58.3%,44.8%,94.1%,89.4%,80.8%,100%,93.2%
COC(=O)c1cc(C(=O)C(Br)Br)n2c1ccc1c3ccccc3ccc12,69%,64.2%,89.4%,56.7%,18.4%,54.3%,60.2%,40.8%,64.6%,55.3%,52.2%,52.3%,65.6%,67.7%,141%,68%,54%,54.9%,80.1%,75.1%
COc1ccc(Nc2ncnc3sc4c(c23)CCN(Cc2ccccc2)C4)cc1,91.8%,84.3%,93.7%,81.9%,71%,85.7%,63.2%,77.3%,76.4%,106%,94.3%,45.3%,107%,87.5%,74.6%,66.1%,67.6%,91.3%,94.6%,81.1%
O=[N+]([O-])c1cccc(-c2nnc3c(/C=C/c4ccc(F)cc4)nc4ccccc4n23)c1,91.7%,98.6%,101%,97.9%,90.3%,80%,81%,95%,93.5%,126%,98.7%,87%,95.7%,94.6%,77.2%,87.5%,80.8%,66.9%,107%,108%
Oc1cncc(-c2ccc3ncnc(N4CCc5cc(F)c(Cl)cc54)c3c2)c1,47.8%,42.2%,54.4%,49.5%,39.2%,40.9%,68.4%,40.4%,35.4%,77%,49%,65%,70.8%,46.5%,46.4%,45.1%,57.6%,56%,90.9%,78%
COc1ccc(NC(=O)CSc2nnc(-c3ccc(-c4nc5ccc(Cl)cc5[nH]4)cc3)o2)cc1,-15.7% (active),-18.8% (active),35%,-25.4% (active),-17.2% (active),4.79% (active),6.93% (active),1.75% (active),-64.4% (active),69.4%,8.29% (active),13.3%,0.449% (active),-30.2% (active),-37% (active),45.4%,43.8%,-91.1% (active),29%,13.5%
ClC(Cn1ncc2c(Nc3cccc(Br)c3)nc(SCCN3CCOCC3)nc21)c1ccc(Br)cc1 (stereo not given),-20.2% (active),32.2%,47.5%,-12.9% (active),27.6%,-18.9% (active),13.9%,15.7%,-66.5% (active),-79.2% (active),28.6%,-37.7% (active),-38% (active),-51.8% (active),-62.2% (active),44.7%,-71.3% (active),-79.1% (active),-42.8% (active),-19.5% (active)
Cc1ccc(C2CC(c3ccc(NC(=O)Nc4ccccc4)cc3)=NN2c2ccc(S(C)(=O)=O)cc2)cc1 (stereo not given),-69.1% (active),-39.2% (active),6.06% (active),-39.8% (active),-5.89% (active),-50.4% (active),-23.7% (active),4.89% (active),-31.6% (active),-43.4% (active),3.25% (active),13.1%,-25.1% (active),-70.1% (active),-78.9% (active),9.34% (active),-20.3% (active),-97% (active),34.3%,-44.8% (active)
COc1cc(C2CC(c3ccc(F)cc3)=Nc3c(N)nc(N)nc3N2)ccc1Oc1nc(Nc2ccc(F)cc2)nc(N(C)C)n1 (stereo not given),70%,85.8%,105%,86.3%,10.1%,36.8%,60.6%,58.5%,43.9%,56.2%,55.8%,15.5%,52.5%,44.2%,17.2%,63.4%,40.3%,69.6%,38.7%,56.6%
Nc1nnc(-c2cncc(Br)c2)c(-c2c[nH]c3ccc(Cl)cc23)n1,84.5%,74%,80.9%,91.9%,86.9%,90.9%,68.1%,82.9%,73.9%,113%,99.4%,30.5%,99.3%,74.7%,63.5%,88.6%,92.4%,72.5%,108%,86.4%
Nc1cccc(-n2c(COc3ccc(I)cc3)nc3ccccc32)c1,75.6% and 99.5%,57.2% and 109%,94.4% and 96.2%,86.9% and 103%,86.2% and 108%,63.3% and 113%,81.5% and 107%,104%,106% and 102%,81.4% and 109%,96.2% and 95.5%,61.5% and 99.3%,82.2% and 96.1%,56% and 102%,82.3% and 106%,74.4% and 96.5%,89.8% and 101%,79.7% and 97.7%,99% and 101%,91.5% and 108%
O=C(NNC(=S)NCCc1ccccc1)c1ccc(OCc2nc3ccc(Cl)cc3[nH]2)cc1,66.3%,97.7%,88.8%,97.4%,82.3%,144%,78.7%,73.8%,79.1%,131%,79.4%,29.6%,65.5%,95.5%,93%,70.4%,61.4%,84.3%,79.9%,93.9%
N/C(=N\c1nc2ccccc2s1)NC(=O)Nc1ccccc1F,19.9%,46.2%,54.5%,0.224% (active),30.2%,19.3%,-45.5% (active),47.5%,17.7%,-33% (active),9.55% (active),13.1%,33.3%,19.9%,-1.57% (active),47.2%,2.32% (active),-40.1% (active),84.5%,31.1%
COc1ccc(CCC2NCCc3c(Br)c4c(c(OC)c32)OCO4)cc1 (stereo not given),-24.7% (active),25.5%,14.6%,18.1%,9.1% (active),15.6%,2.33% (active),24.2%,8.08% (active),-37.5% (active),33.8%,6.12% (active),23.4%,10.9%,-17.3% (active),20.3%,4.87% (active),-39.4% (active),37.5%,-30.7% (active)
Nc1ccc(-c2ccc3ncnc(N4CCc5cc(F)c(Cl)cc54)c3c2)cn1,29.4%,18.4%,-2.2% (active),37.5%,25.6%,1.25% (active),15.4%,14.2%,-69.8% (active),50%,5.3% (active),12.9%,3.74% (active),18.4%,-19.2% (active),24%,7.68% (active),24.9%,43.1%,13.5%

# Source: PubChem BioAssay (NCI)
